Compound activity deposited in PubChem BioAssay by several laboratories.
In the library only some 1.6% were active in any assay of this set; here they are far more common.
PME-1 inh: PME-1 (human) inhibition; inhibition, % at 5.9 µM; 0.53% of 320,000 active; recombinant PME-1, FP-Rh probe fluorescence polarization; AID 2130; Q9Y570;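 active = inhibition above the campaign mean of all compounds plus 3 SD, cut at about 26% in these data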;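 also: competitive labeling of PME-1 active site by serine hydrolase directed probe; 0% = PME-1 with DMSO and 100% = wells lacking PME-1 enzyme; inhibitors block probe labeling so polarization falls and inhibition rises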
Fam108B counter: Fam108B inhibition, counter-screen for RBBP9 inhibitors | AID 1947 | inhibition, % at 9.51 µM | recombinant Fam108B, FP-Rh probe fluorescence polarization | 0.33% of 300,000 active;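 active = inhibition above the screen mean inhibition plus 3 SD, computed separately per campaign, cut at about 18% in these data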;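 also: inhibitors lower polarization as less probe binds the enzyme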
MEX-5 binding: C. elegans MEX-5 TCR-2 RNA binding activity; activity score (negative = inhibition of binding), % at 10 µM; Q9XUB2; MEX-5/FITC-TCR2 RNA binding, fluorescence polarization; hits give low values; 0.38% of 300,000 active;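 active = inhibition past about -25% in most replicates, and total fluorescence under double the plate's negative control median, limit read from the data; inconclusive = replicates evenly split on the limit, or fluorescence at least double controls; inactive = too little inhibition in most replicates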;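 also: 0% = DMSO and -100% = 5 µM competing unlabeled TCR2 RNA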
LYPLA2 counter: LYPLA2 (human) inhibition in PME1 counter-screen | O95372 | recombinant LYPLA2, FP-Rh probe fluorescence polarization | inhibition, % at 5.9 µM | 0.38% of 320,000 active;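 active = inhibition above the screen-wide mean plus 3 SD, limit set per campaign, cut at about 26% in these data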;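 also: 0% = LYPLA2 with DMSO and 100% = wells lacking LYPLA2 enzyme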
PREPL inhibitor: inhibits the human prolyl oligopeptidase-like enzyme; Q4J6C6; inhibition, % at 5.96 µM; recombinant PREPL, fluorescence polarization activity-based probe; 0.68% of 320,000 active; AID 2751; in the data active = inhibition above about 43%;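 also: 0% = enzyme with DMSO and 100% = wells lacking enzyme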
Target sequence (Q4J6C6 whole entry, looked up): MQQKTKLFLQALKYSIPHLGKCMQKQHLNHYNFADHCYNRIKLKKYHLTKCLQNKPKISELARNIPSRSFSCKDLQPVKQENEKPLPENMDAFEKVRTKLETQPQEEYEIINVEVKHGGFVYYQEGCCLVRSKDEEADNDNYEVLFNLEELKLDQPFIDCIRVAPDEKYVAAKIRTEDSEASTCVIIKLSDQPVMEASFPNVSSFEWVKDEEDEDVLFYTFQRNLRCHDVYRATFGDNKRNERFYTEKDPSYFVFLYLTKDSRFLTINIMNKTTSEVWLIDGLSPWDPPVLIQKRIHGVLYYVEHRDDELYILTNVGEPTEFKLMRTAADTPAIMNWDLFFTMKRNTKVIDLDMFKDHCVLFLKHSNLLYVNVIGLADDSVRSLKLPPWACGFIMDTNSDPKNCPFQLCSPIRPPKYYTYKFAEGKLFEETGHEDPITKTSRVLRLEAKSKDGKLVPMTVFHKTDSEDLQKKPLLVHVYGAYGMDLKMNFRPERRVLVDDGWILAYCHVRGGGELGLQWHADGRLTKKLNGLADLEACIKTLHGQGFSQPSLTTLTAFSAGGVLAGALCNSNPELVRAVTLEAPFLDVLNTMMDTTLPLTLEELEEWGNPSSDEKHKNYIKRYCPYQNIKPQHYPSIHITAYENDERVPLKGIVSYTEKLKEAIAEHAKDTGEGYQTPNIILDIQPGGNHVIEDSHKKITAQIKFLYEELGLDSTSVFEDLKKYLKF
LYPLA1 counter: counter-screen for PME1 inhibitors: inhibitors of human LYPLA1; recombinant LYPLA1, FP-Rh probe fluorescence polarization; O75608; inhibition, % at 5.9 µM; 0.16% of 320,000 active;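 active = inhibition above the mean of all tested compounds plus 3 SD, set per campaign, cut at about 14% in these data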;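 also: inhibitors block serine hydrolase probe labeling of LYPLA1 so polarization falls; 0% = enzyme with DMSO and 100% = wells lacking LYPLA1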
Fam108b confirm: Fam108b (mouse) hydrolase inhibition, confirmation assay; inhibition, % at 9.51 µM; shares compounds with Fam108B counter; recombinant Fam108b, FP-Rh probe fluorescence polarization; 44% of 930 active;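 active = inhibition above a limit from the primary screen, the mean over all compounds plus 3 SD, cut at about 19% in these data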;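 also: 0% = median of active Fam108b wells and 100% = catalytically dead S170A mutant; inhibitors free the probe so polarization falls as inhibition rises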
Fam108b ABPP HTS: inhibits mouse Fam108b in gel-based ABPP; shares compounds with Fam108B counter; recombinant Fam108b, fluorophosphonate probe; inhibition, % at 20 µM; 44% of 260 active; in the data active = inhibition above about 40%
Numbers without * were called inactive; ? = inconclusive; . = not tested or not shown.

SMILES	PME-1 inh	Fam108B counter	MEX-5 binding	LYPLA2 counter	PREPL inhibitor	LYPLA1 counter	Fam108b confirm	others
Cc1[nH]c2ccc(C(=O)N3CCN(Cc4ccccc4)CC3)cc2c1C	3.7	4.3	-1.9	4.2	37.2	6.0	.
c1coc(-c2nc(-c3ccco3)c(-c3ccco3)nc2-c2ccco2)c1	4.1	71.4*	3.1	-0.9	70.9*	-15.4	9.6
Clc1cccc(-c2csc(Nc3cccnc3)n2)c1	12.3	2.7	-0.1	-1.3	27.8	-2.3	.
O=[N+]([O-])c1cc(Br)c(O)c(C=NNc2nnnn2-c2cccc3ccccc23)c1	.	.	.	.	.	.	.	Fam108b ABPP HTS=0.0
Fc1ccc(-c2nc(-c3cccs3)[nH]c2-c2ccc(F)cc2)cc1	15.0	19.0*	-0.2	15.4	6.0	3.8	6.2
Fc1ccc2nc(Nc3nc4cc5c(cc4s3)OCO5)sc2c1	52.5*	39.7*	1.3	-9.6	23.3	-4.7	45.7*	Fam108b ABPP HTS=95.0*
Cc1cccc(N=Cc2nc(-c3ccccc3Br)oc2O)n1	.	.	.	.	.	.	.	Fam108b ABPP HTS=50.0*
Cc1nn(Cc2c(F)cccc2Cl)c(C)c1[N+](=O)[O-]	2.9	-0.1	-3.1	5.3	-1.8	0.6	.
Cc1ccnc(N=Cc2nc(-c3ccccc3Br)oc2O)c1	-7.1	22.3*	-6.7	9.6	3.2	5.2	80.3*	Fam108b ABPP HTS=75.0*
O=C1NC(=O)/C(=C/c2ccc(-c3cc(C(=O)O)ccc3Cl)o2)S1	-10.0	3.1	-8.6	0.0	2.8	3.2	.
O=C(O)CCCN1C(=O)/C(=C\c2ccc(-c3nc4ccccc4s3)o2)SC1=S	-4.8	19.5*	-55.6*	9.1	5.8	2.3	11.3
O=C(N/N=C/c1ccc(O)cc1)c1cccc(N/N=C/c2ccc(O)cc2)c1	30.8*	55.6*	-0.5	-0.8	22.1	-13.6	47.6*
COc1ccc(CCn2c(=N)c(C(=O)NC3CCCC3)cc3c(=O)n4cccc(C)c4nc32)cc1	0.2	-7.0	-2.7	2.9	25.0	0.3	.
CCOc1ccc(CCNC(=O)CCc2nnc3ccc(N4CCOCC4)nn23)cc1	-5.2	2.8	-3.4	-2.5	9.3	1.8	.
CCOc1cc(/C=C2\N=C(SC)SC2=O)cc([N+](=O)[O-])c1OC(C)=O	14.0	21.5*	-1.2	7.7	4.4	7.7	7.2
O=C(NCCO)Nc1ccc2nc(-c3ccco3)c(-c3ccco3)nc2c1	24.7	67.6*	.	3.7	41.6	-7.0	45.4*	Fam108b ABPP HTS=0.0
COC(=O)CC#N	-5.3	.	.	0.8	-0.9	0.9	.
CCOC(=O)C1(Cc2ccccc2C)CCCN(C(=O)c2cc(CC)nn2C)C1 (stereo not drawn)	0.8	3.5	-1.5	5.8	6.9	2.3	.
CN(C)S(=O)(=O)c1cccc(NC(=O)c2c[nH]c3ccccc23)c1	-14.6	125.7*	2.9	-34.1	19.8	-14.7	-18.5
Cc1[nH]c2ccccc2c1/C=N/Nc1ccccc1[N+](=O)[O-]	46.8*	22.3*	-3.3	3.7	51.4*	2.8	-7.6
COc1cccc2c1C(=O)c1c(O)c3c(c(O)c1C2=O)C[C@@](O)(C(C)=O)C[C@@H]3O[C@H]1C[C@H](N)[C@H](O)[C@H](C)O1	.	.	.	.	.	.	.	Fam108b ABPP HTS=0.0
CCN(CC(=O)Nc1c(C(=O)OC)[nH]c2ccc(Cl)cc12)c1ccc2c(c1)OCO2	39.7*	21.4*	0.1	-1.4	27.7	-4.2	7.8
COc1ccc(S(=O)(=O)N(C)C)cc1NC(=O)COC(=O)CC1CCCC1	-0.6	-0.6	1.9	0.6	-7.4	1.8	.
CN(C)S(=O)(=O)c1ccc(-c2csc(N/N=C/c3ccc(O)cc3)n2)cc1	35.4*	29.2*	-0.8	12.3	16.5	-8.8	9.1
Cc1cccnc1Nc1nc(-c2ccc(O)cc2O)cs1	22.9	18.3*	-5.7	-4.8	5.7	0.3	10.2
SMILES	PME-1 inh	Fam108B counter	MEX-5 binding	LYPLA2 counter	PREPL inhibitor	LYPLA1 counter	Fam108b confirm	others
CCOC(=O)c1c(C)[nH]c(C(=O)N/N=C\c2ccccc2O)c1C	3.7	18.8*	-8.1	-1.9	11.6	-11.2	-9.7
O=C1NC(=S)/C(=C\c2ccc(-c3ccccc3Cl)o2)S1	37.0*	28.8*	-41.7*	11.3	32.8	10.2	45.3*	Fam108b ABPP HTS=65.0*
O=C(NC1C=CS(=O)(=O)C1)c1sc2ccccc2c1Cl (stereo not drawn)	6.4	5.3	1.1	1.1	-9.8	-6.0	.
Cc1[nH]c2ccccc2c1/C=N/NC(=O)C1CC1(c1ccccc1)c1ccccc1 (stereo not drawn)	41.8*	21.1*	4.5	-6.7	7.8	-7.6	15.6
c1cc2c3c(cccc3c1)NC1(CCC3(CC1)Nc1cccc4cccc(c14)N3)N2	47.3*	36.2*	2.1	8.5	34.6	-8.3	6.8
Cc1cc(NS(=O)(=O)c2ccc(Nc3nc(-c4ccc(O)cc4)cs3)cc2)no1	2.9	25.8*	-3.9	5.1	13.8	6.7	-70.3
Brc1ccc(N/N=C(/N=Nc2nn[nH]n2)c2ccccc2)cc1	50.5*	24.8*	-17.3	16.7	25.0	13.0	28.5*
NCCCC[C@@H]1NC(=O)[C@H](CCC(=O)O)NC(=O)c2cc([N+](=O)[O-])cc(I)c2SC[C@@H](C(=O)NCC(N)=O)NC1=O	-3.9	3.1	-8.8	1.0	7.5	0.5	.
Nc1ccc(C(=O)N/N=C\c2cc(N=Nc3cccc4ccccc34)ccc2O)cc1	39.7*	20.8*	0.5	7.2	14.0	-5.1	17.5
COc1ccc(Cl)cc1NC(=O)CNc1ccccc1N1CCOCC1	5.9	0.6	0.0	-1.3	3.6	-1.6	.
Nc1c(S(=O)(=O)c2cccc(Cl)c2)c2nc3ccccc3nc2n1/N=C/c1ccc(O)c(O)c1	51.3*	76.7*	0.0	-6.4	64.6*	-23.8	140.5*
C#CCOCCOCCOCCNc1nc(N2CCOCC2)nc(N2CCN(C(=O)[C@H](CCCN=C(N)N)n3cc(C(N)[C@@H](C)CC)nn3)CC2)n1 (stereo partly drawn)	.	.	.	.	13.4	.	.
CCCC(=O)Nc1nnc(SCC(=O)NCc2cccs2)s1	-4.0	0.2	2.6	7.3	-5.3	-0.8	.
O=C(CCS(=O)(=O)c1ccc2c(c1)NC(=O)CO2)NCCc1ccc(Cl)cc1	4.2	4.2	-1.6	2.2	6.8	-2.0	.
CCCOc1ccc(/C=N/Nc2ccccc2[N+](=O)[O-])c(O)c1	10.9	3.2	-0.5	-0.9	11.2	-4.9	.
CCN=c1scc(C)n1/N=C/c1cc(Br)c(O)c(Br)c1	6.1	20.5*	0.2	13.6	25.9	9.6	8.9
O=C1CCCC(=O)C1CS(=O)(=O)c1ccccc1	-3.0	-2.4	0.3	-0.1	-1.2	-1.6	.
